Bioassay records deposited in PubChem by National Center for Advancing Translational Sciences (NCATS).
Sampled rows, rich in hits. Any-hit rate of the full collection: about 6.9%.
Giardia killer: Small Molecules that selectively kill Giardia lamblia: qHTS. Giardia lamblia trophozoite viability. activity change, % at 7.66 µM, hits read low. 0.15% of 340,000 active. AID 540267, 2011; in the data active = activity change below about -80%; inconclusive = between about -30% and that limit;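 note: parasites exposed to compound for two days anaerobically before the ATP read; % is set by controls: 0 for no effect and ±100 for the full control effect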
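ATP-content bioluminescence gauges trophozoite survival. Cells (100/well) receive compound and incubate anaerobically for 48 hrs at 37 deg C; detection reagent follows for 15-30 min at room temperature.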
KB-3-1 tox: qHTS assay for MDR1-selective chemotherapeutics: Primary screen using the parental adenocarcinoma cell KB-3-1 | KB-3-1 viability, CellTiter-Glo ATP luminescence, 72 h | Potency, µM (titrated, usually from 46.1 µM), most hits filed as cytotoxic | 1.4% of 400,000 active | AID 1347075, 2019; note: potency is the fitted concentration of half-maximal effect; % is set by controls: 0 for no effect and ±100 for the full control effect; nearly all actives have a fitted effect of over 60% in size
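KB-3-1 parental drug-naive adenocarcinoma cells in DMEM/10% FBS, incubated 72 h at 37 C with pin-transferred compounds across a concentration series. Viability by CellTiter-Glo luminescence; concentration-response curves fitted after normalization.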
SW480 rereplic: A quantitative high throughput screen for small molecules that induce DNA re-replication in SW480 colon adenocarcinoma cells. 1.8% of 340,000 active. SW480 DNA re-replication, Hoechst DNA content imaging, 48 h. Potency, µM (doses to about 46.1 µM), without a hit: top-dose re-replication activation, actives largely listed as activators; note: potency is the fitted concentration of half-maximal effect; % of control where 0% means no effect; nearly all actives have a fitted effect of over 55% in size
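Image-based read-out: total Hoechst fluorescence of nuclei (405 nm excitation, 500-530 nm emission), with hits raising the fraction of high-intensity nuclei. SW480 colon cells incubated 48 hr with compounds at 37 C.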
KB-V1 cytotox: qHTS assay for MDR1-selective chemotherapeutics: Primary screen using the drug-selected MDR subline cells KB-V1 | KB-V1 MDR cells viability, CellTiter-Glo, 72 h | Potency, µM (series often up to 46.1 µM), usual class: cytotoxic | 3.4% of 400,000 active | AID 1347076, 2019; note: potency is the fitted concentration of half-maximal effect; % is set by controls: 0 for no effect and ±100 for the full control effect; nearly all actives have a fitted effect of over 60% in size
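Following 72 h at 37 degrees C with compound, KB-V1 cell viability was read by CellTiter-Glo luminescence, medium being phenol-red-free DMEM plus 10% FBS; concentration-response parameters came from normalized, curve-fitted qHTS data.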
MCF10A rerep: A quantitative high throughput screen for small molecules that induce DNA re-replication in MCF 10a normal breast cells. AID 624296, 2012. 2.9% of 350,000 active. Potency, µM (highest dose often 46.1 µM), inactives show at the top dose activity, positive = re-replication, actives largely listed as activators. MCF 10A DNA re-replication, Hoechst nuclear intensity, 48 h; note: potency is the fitted concentration of half-maximal effect; % of control where 0% means no effect; nearly all actives have a fitted effect of over 50% in size
S-ASM inh: Inhibitors of Secretory Acid Sphingomyelinase (S-ASM): qHTS | Sphingomyelin phosphodiesterase (Homo sapiens), P17405 | placental ASM, HMU-PC fluorogenic substrate, 60 min | Potency, µM (series often up to 57.5 µM), inactives show top-dose activity change, negative = inhibition, most hits filed as inhibitors | 0.006% of 340,000 active | AID 504937, 2011; note: potency is the fitted concentration of half-maximal effect
Target sequence (P17405 47-631 limits assumed): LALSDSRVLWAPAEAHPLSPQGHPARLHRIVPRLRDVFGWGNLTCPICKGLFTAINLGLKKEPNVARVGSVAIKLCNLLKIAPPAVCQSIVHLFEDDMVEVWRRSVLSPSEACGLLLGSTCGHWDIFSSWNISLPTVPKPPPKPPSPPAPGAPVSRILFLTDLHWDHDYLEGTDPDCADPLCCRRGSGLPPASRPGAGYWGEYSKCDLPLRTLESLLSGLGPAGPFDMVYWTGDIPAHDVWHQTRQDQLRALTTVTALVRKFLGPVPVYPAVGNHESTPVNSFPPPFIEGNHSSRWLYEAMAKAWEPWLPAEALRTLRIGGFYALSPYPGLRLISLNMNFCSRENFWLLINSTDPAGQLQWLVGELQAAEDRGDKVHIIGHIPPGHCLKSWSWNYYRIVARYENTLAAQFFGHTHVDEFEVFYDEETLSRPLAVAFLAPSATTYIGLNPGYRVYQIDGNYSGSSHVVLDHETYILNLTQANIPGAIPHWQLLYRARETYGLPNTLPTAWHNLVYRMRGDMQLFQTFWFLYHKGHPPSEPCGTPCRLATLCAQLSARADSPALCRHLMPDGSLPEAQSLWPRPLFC
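Human placenta-derived ASM enzyme was preincubated with compound for 10 minutes at room temperature, then given fluorogenic substrate HMU-PC0 (9 uM final) for 60 minutes at 37 °C; a pH 10 stop preceded fluorescence reading at Ex 386/Em 447 nm.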
* hit, by the source's call. Unless noted, calls come from the whole dose curve; as a rule, active = well fitted curve in the direction sought with a large enough effect; inconclusive = small, poorly fitted or top-dose-only effect, or another doubt; inactive = no such curve, though single readings can be large; an effect the other way counts as inactive or inconclusive.

CN(/N=C/c1ccc(N(C)C)cc1)C1=NS(=O)(=O)c2ccccc21 was read as Giardia killer -14, KB-3-1 tox inconclusive, SW480 rereplic 7.3µM*, KB-V1 cytotox inactive, MCF10A rerep 8.2µM* and S-ASM inh -2%.
Cc1ccc(-c2nn3c(C)nnc3c3ccccc23)cc1S(=O)(=O)NCC(C)O (configuration not stated) was read as KB-3-1 tox inactive and KB-V1 cytotox inactive.
Screening CN1CCN(c2cccc(Nc3nn4c(=O)c5ccccc5nc4s3)c2)CC1 returned KB-3-1 tox inactive and KB-V1 cytotox inactive.
For COc1cc(/C=N/N=C(N)N)ccc1OCc1ccc(Cl)cc1 the results were Giardia killer 1, KB-3-1 tox inconclusive, SW480 rereplic inconclusive, KB-V1 cytotox inactive, MCF10A rerep inconclusive and S-ASM inh -28%.
`C/C(=N\N=C(/N)SC1CC(=O)N(c2ccccc2)C1=O)c1cccs1` (configuration not stated) gave Giardia killer 11, KB-3-1 tox inactive, SW480 rereplic 3.7µM*, KB-V1 cytotox inactive, MCF10A rerep 2.3µM* and S-ASM inh -28%.
C/C(=N\Nc1cc(N2CCOCC2)nc(C)n1)c1ccc(F)cc1 was read as Giardia killer -2, KB-3-1 tox inactive, SW480 rereplic inconclusive, KB-V1 cytotox inactive, MCF10A rerep -10% and S-ASM inh -3%.
CC(=O)Nc1nonc1-c1nnc(SCC(=O)Nc2cccc(C)c2C)n1-c1ccccc1 was read as KB-3-1 tox inactive and KB-V1 cytotox inactive.
Screening CCCCNC(=S)NCc1ccc2[nH]c3c(c2c1)CCCC3 returned Giardia killer 15, KB-3-1 tox inactive, SW480 rereplic -16%, KB-V1 cytotox 21µM*, MCF10A rerep 4% and S-ASM inh -3%.
COC(=O)c1scc(-c2ccccc2)c1S(=O)(=O)Nc1cccc(C)c1C was read as KB-3-1 tox inactive and KB-V1 cytotox inconclusive.
Nc1[nH]c(N=NC(=O)c2ccccc2O)c2ccccc12 was read as Giardia killer -1, KB-3-1 tox inconclusive, SW480 rereplic inconclusive, KB-V1 cytotox 21µM*, MCF10A rerep inconclusive and S-ASM inh -3%.
For COc1ccc2cc(C(c3nnnn3CCc3ccccc3)N3CCCC(C)C3)c(=O)[nH]c2c1 (configuration not stated) the results were Giardia killer 3, KB-3-1 tox inactive, SW480 rereplic 9%, KB-V1 cytotox 18µM*, MCF10A rerep -37% and S-ASM inh 37%.
Screening Cc1ccccc1Nc1cc(C(=O)NCc2cccs2)c2ccccc2n1 returned KB-3-1 tox inactive and KB-V1 cytotox inactive.
For Cc1nc2ccccn2c1C(=O)N/N=C/c1cc(C)n(-c2ccc(Br)cc2)c1C the results were Giardia killer -11, KB-3-1 tox 21µM*, SW480 rereplic 15%, KB-V1 cytotox inconclusive, MCF10A rerep inconclusive and S-ASM inh -23%.
Cc1ccc(/C=N/NC(=O)c2n[nH]c3c2CCCC3)cc1 was read as Giardia killer -13, KB-3-1 tox inconclusive, SW480 rereplic 0.73µM*, KB-V1 cytotox 1.2µM*, MCF10A rerep inconclusive and S-ASM inh -3%.
O=C(Nc1ccc(N2CCCCC2)c(S(=O)(=O)Nc2ccccc2Cl)c1)c1cccnc1 was read as Giardia killer -6, SW480 rereplic inconclusive, MCF10A rerep 18µM* and S-ASM inh -7%.
Screening O=c1[nH]cc(S(=O)(=O)NCc2ccccc2)c(=O)[nH]1 returned Giardia killer 2, KB-3-1 tox inactive, SW480 rereplic 0%, KB-V1 cytotox inactive, MCF10A rerep 0% and S-ASM inh 3%.
Screening CCN(CC)c1ccc(NC(=O)c2cc(OC)cc(OC)c2)c(C)c1 returned Giardia killer -2, KB-3-1 tox 0.92µM*, SW480 rereplic 4.6µM*, KB-V1 cytotox 1.2µM*, MCF10A rerep 2.1µM* and S-ASM inh 0%.
For CN(C)c1ccc(C(CNC(=O)c2cccc(C(F)(F)F)c2)N2CCCC2)cc1 (configuration not stated) the results were KB-3-1 tox inactive and KB-V1 cytotox inactive.
Screening O=C(Nc1ncc(Cc2ccccc2)s1)c1cccs1 returned Giardia killer -17, KB-3-1 tox inconclusive, SW480 rereplic 1%, KB-V1 cytotox inconclusive, MCF10A rerep inconclusive and S-ASM inh -16%.
For O=C(C1CCN(Cc2ccc(F)cc2)CC1)N(CCc1ccccc1)Cc1ccccc1 the results were Giardia killer -8, KB-3-1 tox 16µM*, SW480 rereplic -75%, KB-V1 cytotox inactive, MCF10A rerep inconclusive and S-ASM inh -2%.
For COc1cc(OC)c(NS(=O)(=O)c2ccc(Cl)c(C(=O)OC(C)C(=O)N3CCCC3)c2)cc1Cl (configuration not stated) the results were Giardia killer -13, KB-3-1 tox 16µM*, SW480 rereplic -4%, KB-V1 cytotox 2.3µM*, MCF10A rerep inconclusive and S-ASM inh -4%.
`Cc1ccc(CN2C(=O)C(CC(C)C)Nc3ncnc(N4CCCCC4)c32)cc1` (configuration not stated) gave KB-3-1 tox inactive and KB-V1 cytotox inactive.
O=C(Cc1ccc(Br)cc1)NCc1ccccc1 was read as Giardia killer 19, KB-3-1 tox 5.8µM*, SW480 rereplic 5.8µM*, KB-V1 cytotox 4.6µM*, MCF10A rerep 5.8µM* and S-ASM inh 0%.
For CCn1cc(S(=O)(=O)c2ccc(Cl)cc2)c(=O)c2cc(F)c(N3CCOCC3)cc21 the results were KB-3-1 tox inactive and KB-V1 cytotox inactive.
